Assay results as given in the supplement of paper PMC12067093, “Discovery and optimisation of a covalent ligand for TRIM25 and its application to targeted protein ubiquitination” (Chemical Science, 2025).
The full data set covers some 21,000 targets. This sample favours those with the largest changes.

Each target was assayed with CC1Cc2ccccc2N1C(=O)C1CCCN(C1)C(=O)CCl (mixture of isomers) [TRIM25 ligand 11 (diastereomer mixture)] (assay: probe-labelled cysteine peptide fold change vs DMSO (competition) (log2 fold change); higher = less target engagement (more negative = stronger competition)). Details: 10 µM; THP-1; incubation time: 4 h.
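Note: competitive chemoproteomic profiling in live THP-1 cells with an iodoacetamide desthiobiotin (IA-DTB) probe, comparing probe-labelled peptide intensities in compound-treated cells against DMSO-treated controls.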

Target	probe-labelled cysteine peptide fold change
MTF2_Q9Y483_133_CGQGYHQLCHTPHIDSSVIDSDEK (UniProt Q9Y483)	0.12
MTMR3_Q13615_81_ESLVNVPLQLIESVECR (UniProt Q13615)	0.553
MED14_O60244_1433_QGECTIFAAVR (UniProt O60244)	0.177
MAT1A_Q00266_34_ICDQISDAVLDAHLK (UniProt Q00266)	0.555
MED15_Q96RN5_618_QQYLCQPLLDAVLANIR (UniProt Q96RN5)	-0.00606
METAP1_P53582_255_KLVQTTYECLMQAIDAVKPGVR (UniProt P53582)	-0.564
MRPS24_Q96EL2_103_FMWGTFPGCLADQLVLK (UniProt Q96EL2)	0.183
MAP4_P27816_635_CSLPAEEDSVLEK (UniProt P27816)	-0.069
MORC3_Q14149_717_QCHMFTDQIK (UniProt Q14149)	-0.0943
NAPA_P54920_212+215_AALCHFCIDMLNAK (UniProt P54920)	-0.0124
MTM1_Q13496_242_CSQPLVGMSGKR (UniProt Q13496)	-0.862
MGMT_P16455_145_GNPVPILIPCHR (UniProt P16455)	-0.499
LTA4H_P09960_26_CSVDFTR (UniProt P09960)	-0.0535
MT1E_P04732_50_CAQGCVCK<|>MT1F_P04733_50_CAQGCVCK<|>MT1B_P07438_50_CAQGCVCK<|>MT1L_Q93083_50_CAQGCVCK (UniProt Q93083+P07438+P04733+P04732)	-0.000901
MTMR1_Q13613_438_TSVVVHCSDGWDR (UniProt Q13613)	0.559
MRC2_Q9UBG0_201_YDNQWFHGCTSTGR (UniProt Q9UBG0)	-0.768

Same assay, conditions: 50 µM; THP-1; incubation time: 4 h

Target	probe-labelled cysteine peptide fold change
NCAPD3_P42695_361_ILLQHICAK (UniProt P42695)	0.173
MRTO4_Q9UKD2_176_RGVVTLLSDYEVCK (UniProt Q9UKD2)	-0.0317
MED14_O60244_635_AGEMCAFNK (UniProt O60244)	-0.0566
MOCS3_O95396_193_YLVNDACVLAGRPLVSASALR (UniProt O95396)	-0.0185
MCM5_P33992_221_CVDFQTLK (UniProt P33992)	0.0951
MED1_Q15648_302_WTPSFSSITSANSVDLPACFFLK (UniProt Q15648)	0.123
MDN1_Q9NU22_3690_LLGSQLLACTLSHNTLFGEAPSDLMVKPDGPYDFYQHPNVPEAR (UniProt Q9NU22)	0.105
MYO9B_Q13459_152_QQADFDDLCNLPELTEGNLLK (UniProt Q13459)	-0.0276
NCAPG_Q9BPX3_177_DDECPVVNAYATLIENDSNPEVR (UniProt Q9BPX3)	-0.473
NCAPD3_P42695_143_CIQTLK (UniProt P42695)	0.12
MPG_P29372_56_AGQPHSSSDAAQAPAEQPHSSSDAAQAPCPR (UniProt P29372)	-0.822
MSTO1_Q9BUK6_232_LHFYVEECDYLQGFQILCDLHDGFSGVGAK (UniProt Q9BUK6)	-0.0331
MLST8_Q9BVC4_107_WMYTGGEDCTAR (UniProt Q9BVC4)	-0.0842
LYST_Q99698_3649_LCYVQSLAGHK (UniProt Q99698)	-0.124
METAP2_P50579_263_IIDCAFTVTFNPK (UniProt P50579)	0.114
MTF2_Q9Y483_133_CGQGYHQLCHTPHIDSSVIDSDEK (UniProt Q9Y483)	0.228
MTMR3_Q13615_81_ESLVNVPLQLIESVECR (UniProt Q13615)	-0.00809
MED14_O60244_1433_QGECTIFAAVR (UniProt O60244)	0.249
MAT1A_Q00266_34_ICDQISDAVLDAHLK (UniProt Q00266)	0.255
MED15_Q96RN5_618_QQYLCQPLLDAVLANIR (UniProt Q96RN5)	0.36
METAP1_P53582_255_KLVQTTYECLMQAIDAVKPGVR (UniProt P53582)	-0.516
MRPS24_Q96EL2_103_FMWGTFPGCLADQLVLK (UniProt Q96EL2)	0.203
MAP4_P27816_635_CSLPAEEDSVLEK (UniProt P27816)	-0.135
MORC3_Q14149_717_QCHMFTDQIK (UniProt Q14149)	0.000884
NAPA_P54920_212+215_AALCHFCIDMLNAK (UniProt P54920)	0.149
MTM1_Q13496_242_CSQPLVGMSGKR (UniProt Q13496)	-0.255
